Experiments:
Test in all cases: log2 ratio of Biotin-Ahx-Ub-VS probe labelling (fragment/DMSO); higher = less target engagement (more negative = stronger competition), active = hit call of the paper (q ≤ 0.05, log2 ratio ≤ -1)
Settings in all cases: compound concentration: 200 uM; treatment time: 3 h
USP34 = USP34 (UniProt Q70CQ2)
Outline: (§1)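 The table lists average log2 ratios of fragment over vehicle, from an unpaired t-test on global-median-normalised Spectronaut label-free quantities. Proteins with ≥2 unique peptides were used. Samples were HEK293T lysate (495 µg) treated in triplicate with fragment at 200 µM or vehicle for 3 h, then with Biotin-Ahx-Ub-VS (0.5 µM final) for 1 h, with labelled DUBs NeutrAvidin-enriched and run by diaPASEF LC-MS/MS.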

USP36 = target: T1, USP36 (UniProt Q9P275)
T1 sequence (whole entry): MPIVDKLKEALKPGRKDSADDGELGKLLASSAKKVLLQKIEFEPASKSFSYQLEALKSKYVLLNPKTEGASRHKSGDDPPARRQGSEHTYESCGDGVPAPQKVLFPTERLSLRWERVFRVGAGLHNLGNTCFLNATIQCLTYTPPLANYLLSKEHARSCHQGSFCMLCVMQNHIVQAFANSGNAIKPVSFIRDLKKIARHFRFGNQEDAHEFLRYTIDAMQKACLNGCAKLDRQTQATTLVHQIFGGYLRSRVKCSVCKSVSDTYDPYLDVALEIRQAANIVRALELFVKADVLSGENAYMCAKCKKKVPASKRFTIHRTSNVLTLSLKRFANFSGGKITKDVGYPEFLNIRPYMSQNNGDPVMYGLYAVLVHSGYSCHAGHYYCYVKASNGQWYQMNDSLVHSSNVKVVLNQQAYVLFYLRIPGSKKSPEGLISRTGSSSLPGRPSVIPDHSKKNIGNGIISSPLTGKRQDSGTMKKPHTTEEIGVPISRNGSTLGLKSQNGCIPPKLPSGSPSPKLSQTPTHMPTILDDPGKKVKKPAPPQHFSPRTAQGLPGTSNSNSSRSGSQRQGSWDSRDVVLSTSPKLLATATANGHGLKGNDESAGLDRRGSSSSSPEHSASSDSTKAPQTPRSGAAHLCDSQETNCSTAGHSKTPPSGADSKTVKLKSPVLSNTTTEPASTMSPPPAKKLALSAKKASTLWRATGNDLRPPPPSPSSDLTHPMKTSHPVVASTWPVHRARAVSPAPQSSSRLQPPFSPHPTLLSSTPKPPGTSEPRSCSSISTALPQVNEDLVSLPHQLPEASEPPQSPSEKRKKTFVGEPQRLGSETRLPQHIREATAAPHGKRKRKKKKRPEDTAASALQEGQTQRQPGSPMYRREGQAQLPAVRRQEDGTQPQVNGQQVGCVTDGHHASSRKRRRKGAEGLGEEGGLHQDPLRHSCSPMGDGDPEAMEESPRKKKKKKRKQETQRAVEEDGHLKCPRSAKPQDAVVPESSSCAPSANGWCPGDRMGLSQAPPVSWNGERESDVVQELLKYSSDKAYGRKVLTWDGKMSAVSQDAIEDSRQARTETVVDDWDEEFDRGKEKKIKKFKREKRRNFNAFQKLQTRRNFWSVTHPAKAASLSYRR
Outline: as §1

USP38 = target: T2, USP38 (UniProt Q8NB14)
T2 sequence (whole entry): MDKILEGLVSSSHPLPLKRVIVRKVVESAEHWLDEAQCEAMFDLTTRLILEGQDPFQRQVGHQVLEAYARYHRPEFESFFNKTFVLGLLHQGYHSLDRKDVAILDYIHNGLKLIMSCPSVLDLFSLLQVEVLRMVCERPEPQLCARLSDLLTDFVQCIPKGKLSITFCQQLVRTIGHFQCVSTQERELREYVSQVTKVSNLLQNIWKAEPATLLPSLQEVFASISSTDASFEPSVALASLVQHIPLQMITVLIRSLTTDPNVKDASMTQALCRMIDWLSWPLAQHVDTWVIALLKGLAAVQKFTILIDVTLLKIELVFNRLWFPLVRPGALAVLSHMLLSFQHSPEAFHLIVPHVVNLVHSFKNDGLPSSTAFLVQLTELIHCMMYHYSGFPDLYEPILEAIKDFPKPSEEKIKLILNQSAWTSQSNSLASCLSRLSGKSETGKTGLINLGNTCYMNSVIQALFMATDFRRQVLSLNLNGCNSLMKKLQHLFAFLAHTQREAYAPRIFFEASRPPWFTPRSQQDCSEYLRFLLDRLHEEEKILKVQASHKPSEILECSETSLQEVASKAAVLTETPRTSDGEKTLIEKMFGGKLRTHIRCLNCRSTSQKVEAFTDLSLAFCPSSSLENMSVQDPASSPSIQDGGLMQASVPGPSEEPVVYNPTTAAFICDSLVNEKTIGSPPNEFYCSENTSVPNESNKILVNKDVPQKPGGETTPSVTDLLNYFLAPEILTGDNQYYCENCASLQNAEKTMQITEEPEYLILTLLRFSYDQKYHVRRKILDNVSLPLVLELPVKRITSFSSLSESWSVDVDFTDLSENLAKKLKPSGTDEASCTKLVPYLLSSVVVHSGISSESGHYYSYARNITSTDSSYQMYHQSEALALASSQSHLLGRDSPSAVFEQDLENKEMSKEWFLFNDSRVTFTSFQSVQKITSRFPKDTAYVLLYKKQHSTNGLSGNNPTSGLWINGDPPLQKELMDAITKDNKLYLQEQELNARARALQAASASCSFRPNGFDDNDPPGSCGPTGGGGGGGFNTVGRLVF
Outline: as §1

USP39 = target: T3, USP39 (UniProt Q53GS9)
T3 sequence (whole entry): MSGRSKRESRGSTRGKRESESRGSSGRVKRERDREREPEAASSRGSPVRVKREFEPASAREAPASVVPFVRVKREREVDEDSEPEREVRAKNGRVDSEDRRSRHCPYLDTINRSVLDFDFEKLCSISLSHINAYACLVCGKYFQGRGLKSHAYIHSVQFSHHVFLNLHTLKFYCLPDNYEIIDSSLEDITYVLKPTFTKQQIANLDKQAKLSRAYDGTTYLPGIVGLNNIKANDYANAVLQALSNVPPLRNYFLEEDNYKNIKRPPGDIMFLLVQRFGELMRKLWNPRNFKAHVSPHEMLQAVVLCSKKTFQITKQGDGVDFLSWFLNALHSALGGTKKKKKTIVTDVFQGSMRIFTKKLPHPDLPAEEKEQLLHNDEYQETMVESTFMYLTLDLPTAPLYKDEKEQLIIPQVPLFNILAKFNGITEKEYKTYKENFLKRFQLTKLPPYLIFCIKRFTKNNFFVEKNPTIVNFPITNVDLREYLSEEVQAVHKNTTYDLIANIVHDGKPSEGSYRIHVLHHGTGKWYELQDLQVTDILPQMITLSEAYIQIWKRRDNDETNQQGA
Outline: as §1

USP4 = target: T4, USP4 (UniProt Q13107)
T4 sequence (whole entry): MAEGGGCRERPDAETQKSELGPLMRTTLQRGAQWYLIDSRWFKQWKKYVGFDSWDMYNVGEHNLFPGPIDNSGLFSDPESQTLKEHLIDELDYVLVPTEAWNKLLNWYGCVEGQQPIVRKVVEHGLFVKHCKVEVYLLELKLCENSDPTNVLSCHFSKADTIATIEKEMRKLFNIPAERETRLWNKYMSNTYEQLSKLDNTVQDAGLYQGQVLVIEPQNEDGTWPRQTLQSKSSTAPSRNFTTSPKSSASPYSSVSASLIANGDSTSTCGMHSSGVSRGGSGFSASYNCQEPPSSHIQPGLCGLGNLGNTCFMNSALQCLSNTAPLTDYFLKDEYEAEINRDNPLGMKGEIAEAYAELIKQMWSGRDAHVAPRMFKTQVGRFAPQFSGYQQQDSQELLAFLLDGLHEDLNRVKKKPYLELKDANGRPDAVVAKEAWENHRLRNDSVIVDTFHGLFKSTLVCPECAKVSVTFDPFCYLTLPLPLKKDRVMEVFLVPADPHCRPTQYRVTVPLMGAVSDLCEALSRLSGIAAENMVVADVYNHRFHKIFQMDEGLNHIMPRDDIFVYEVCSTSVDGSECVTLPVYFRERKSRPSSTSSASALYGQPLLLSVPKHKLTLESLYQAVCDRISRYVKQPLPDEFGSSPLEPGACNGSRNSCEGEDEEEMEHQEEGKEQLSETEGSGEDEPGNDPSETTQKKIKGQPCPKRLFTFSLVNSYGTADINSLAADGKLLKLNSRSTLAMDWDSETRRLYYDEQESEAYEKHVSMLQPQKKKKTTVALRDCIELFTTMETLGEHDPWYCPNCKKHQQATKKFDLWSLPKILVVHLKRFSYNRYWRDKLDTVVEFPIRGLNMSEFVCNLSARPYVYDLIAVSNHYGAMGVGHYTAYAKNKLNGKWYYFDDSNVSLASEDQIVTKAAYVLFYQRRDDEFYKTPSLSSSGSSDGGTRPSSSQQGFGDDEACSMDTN
Outline: as §1

Measured: log2 ratio of Biotin-Ahx-Ub-VS probe labelling

USP34, sequence (Q70CQ2 whole entry, the tested form may be a part): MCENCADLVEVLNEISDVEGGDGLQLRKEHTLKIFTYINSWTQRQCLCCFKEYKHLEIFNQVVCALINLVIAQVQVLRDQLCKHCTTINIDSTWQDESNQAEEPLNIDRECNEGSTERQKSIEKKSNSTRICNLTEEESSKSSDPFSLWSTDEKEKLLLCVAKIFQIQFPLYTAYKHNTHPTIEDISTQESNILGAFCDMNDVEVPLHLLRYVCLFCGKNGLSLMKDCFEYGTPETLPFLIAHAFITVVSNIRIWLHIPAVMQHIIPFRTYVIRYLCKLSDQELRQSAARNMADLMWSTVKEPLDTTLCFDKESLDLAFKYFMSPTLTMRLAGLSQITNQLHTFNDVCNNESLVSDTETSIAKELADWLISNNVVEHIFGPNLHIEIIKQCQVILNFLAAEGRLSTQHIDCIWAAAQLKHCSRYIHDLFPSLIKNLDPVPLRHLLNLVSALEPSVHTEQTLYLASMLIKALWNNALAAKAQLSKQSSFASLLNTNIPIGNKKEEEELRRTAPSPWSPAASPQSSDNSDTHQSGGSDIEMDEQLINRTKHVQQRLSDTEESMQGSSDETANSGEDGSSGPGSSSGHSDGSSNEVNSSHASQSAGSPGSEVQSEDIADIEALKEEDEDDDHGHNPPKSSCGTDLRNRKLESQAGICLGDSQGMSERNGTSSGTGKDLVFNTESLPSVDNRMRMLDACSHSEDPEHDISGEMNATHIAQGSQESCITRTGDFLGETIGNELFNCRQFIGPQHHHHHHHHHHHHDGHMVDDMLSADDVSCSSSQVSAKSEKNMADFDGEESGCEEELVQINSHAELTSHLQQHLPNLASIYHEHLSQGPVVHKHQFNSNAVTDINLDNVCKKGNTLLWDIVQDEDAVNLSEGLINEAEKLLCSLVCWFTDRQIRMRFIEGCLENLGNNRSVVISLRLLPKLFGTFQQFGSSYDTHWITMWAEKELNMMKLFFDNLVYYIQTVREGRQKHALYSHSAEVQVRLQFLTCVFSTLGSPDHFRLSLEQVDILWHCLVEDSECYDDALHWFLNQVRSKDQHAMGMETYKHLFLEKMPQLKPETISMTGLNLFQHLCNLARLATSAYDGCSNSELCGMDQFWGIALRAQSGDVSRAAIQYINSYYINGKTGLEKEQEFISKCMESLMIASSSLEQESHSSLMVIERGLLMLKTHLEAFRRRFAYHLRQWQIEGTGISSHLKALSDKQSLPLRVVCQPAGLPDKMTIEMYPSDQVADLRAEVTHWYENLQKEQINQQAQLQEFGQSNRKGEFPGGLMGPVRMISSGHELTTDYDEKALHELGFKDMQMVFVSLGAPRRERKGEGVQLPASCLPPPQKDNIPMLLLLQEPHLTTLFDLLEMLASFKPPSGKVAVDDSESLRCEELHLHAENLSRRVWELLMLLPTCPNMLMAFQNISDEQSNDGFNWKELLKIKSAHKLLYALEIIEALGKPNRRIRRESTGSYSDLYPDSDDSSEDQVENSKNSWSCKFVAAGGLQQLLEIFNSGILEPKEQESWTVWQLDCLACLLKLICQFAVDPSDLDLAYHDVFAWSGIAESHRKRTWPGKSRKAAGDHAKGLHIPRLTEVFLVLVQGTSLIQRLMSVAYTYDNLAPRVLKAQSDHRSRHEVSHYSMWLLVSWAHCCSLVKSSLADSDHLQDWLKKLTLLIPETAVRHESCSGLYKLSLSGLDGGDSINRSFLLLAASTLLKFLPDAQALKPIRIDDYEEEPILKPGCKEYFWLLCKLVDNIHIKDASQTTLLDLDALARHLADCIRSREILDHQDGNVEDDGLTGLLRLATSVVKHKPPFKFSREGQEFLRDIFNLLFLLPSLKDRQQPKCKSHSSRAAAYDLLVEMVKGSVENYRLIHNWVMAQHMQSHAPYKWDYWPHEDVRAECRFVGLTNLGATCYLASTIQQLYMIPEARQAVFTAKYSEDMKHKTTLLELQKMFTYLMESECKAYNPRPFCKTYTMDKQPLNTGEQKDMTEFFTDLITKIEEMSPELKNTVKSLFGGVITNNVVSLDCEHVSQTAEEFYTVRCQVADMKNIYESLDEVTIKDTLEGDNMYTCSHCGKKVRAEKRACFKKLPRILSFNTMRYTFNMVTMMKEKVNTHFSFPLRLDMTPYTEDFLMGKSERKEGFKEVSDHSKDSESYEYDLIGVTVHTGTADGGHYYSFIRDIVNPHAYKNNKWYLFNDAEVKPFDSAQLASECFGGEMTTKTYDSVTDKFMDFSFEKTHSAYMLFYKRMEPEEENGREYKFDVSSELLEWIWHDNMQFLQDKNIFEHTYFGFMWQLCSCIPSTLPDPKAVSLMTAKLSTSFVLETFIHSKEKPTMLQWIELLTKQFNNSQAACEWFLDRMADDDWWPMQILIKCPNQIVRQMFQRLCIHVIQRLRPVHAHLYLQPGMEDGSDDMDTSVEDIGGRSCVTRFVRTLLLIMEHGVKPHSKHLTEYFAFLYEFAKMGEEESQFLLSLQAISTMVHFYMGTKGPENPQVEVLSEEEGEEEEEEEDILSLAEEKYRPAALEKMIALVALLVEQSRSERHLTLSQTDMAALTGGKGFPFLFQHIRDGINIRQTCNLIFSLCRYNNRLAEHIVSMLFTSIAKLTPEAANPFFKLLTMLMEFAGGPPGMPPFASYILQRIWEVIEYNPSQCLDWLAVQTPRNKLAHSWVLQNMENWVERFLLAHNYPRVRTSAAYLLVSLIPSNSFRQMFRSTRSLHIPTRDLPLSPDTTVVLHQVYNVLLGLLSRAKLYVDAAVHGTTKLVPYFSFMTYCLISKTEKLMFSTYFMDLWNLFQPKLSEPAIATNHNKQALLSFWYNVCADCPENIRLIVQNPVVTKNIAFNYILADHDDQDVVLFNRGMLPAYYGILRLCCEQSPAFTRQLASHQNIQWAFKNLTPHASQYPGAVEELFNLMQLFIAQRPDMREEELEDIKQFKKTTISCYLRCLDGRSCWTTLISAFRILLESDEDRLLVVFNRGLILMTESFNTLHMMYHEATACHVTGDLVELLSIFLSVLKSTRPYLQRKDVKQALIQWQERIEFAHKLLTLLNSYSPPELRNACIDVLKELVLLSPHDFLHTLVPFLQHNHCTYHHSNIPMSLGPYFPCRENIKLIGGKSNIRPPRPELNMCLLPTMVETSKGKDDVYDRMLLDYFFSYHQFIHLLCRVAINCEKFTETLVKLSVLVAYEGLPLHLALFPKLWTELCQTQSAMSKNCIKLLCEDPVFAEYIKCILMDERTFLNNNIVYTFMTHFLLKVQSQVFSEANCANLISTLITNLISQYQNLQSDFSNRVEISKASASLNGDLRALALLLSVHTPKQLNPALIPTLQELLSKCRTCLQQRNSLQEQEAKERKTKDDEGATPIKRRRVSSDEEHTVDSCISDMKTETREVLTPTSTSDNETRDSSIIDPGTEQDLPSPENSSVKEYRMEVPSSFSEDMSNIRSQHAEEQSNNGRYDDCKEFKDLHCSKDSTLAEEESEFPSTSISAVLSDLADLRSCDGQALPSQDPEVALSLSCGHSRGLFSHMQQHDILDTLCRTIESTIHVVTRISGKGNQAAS

O=C(CCl)N(Cc1ccsc1)C1CC1
inactive: USP34 -0.211 | USP36 0.266 | USP38 0.00214 | USP39 -0.0741 | USP4 -0.116
